Reference: PMC7862700, “An all-to-all approach to the identification of sequence-specific readers for epigenetic DNA modifications on cytosine”

Assays:
Experiment in all cases: DAPPL (digital affinity profiling via proximity ligation, sequencing); 10 mM Tris-HCl pH 7.5, 50 mM NaCl, 1 mM DTT, 4% glycerol, room temperature, 30 min; GST-TFs on glutathione beads, 16-mer random dsDNA library, 0.1% formaldehyde crosslink after washing; high values mean tight binding
FEV = biological target: T1, FEV (Homo sapiens, UniProt Q99581 1-238); details: protein: recombinant; tags: N-terminal GST; dsDNA, one strand shown
T1 sequence: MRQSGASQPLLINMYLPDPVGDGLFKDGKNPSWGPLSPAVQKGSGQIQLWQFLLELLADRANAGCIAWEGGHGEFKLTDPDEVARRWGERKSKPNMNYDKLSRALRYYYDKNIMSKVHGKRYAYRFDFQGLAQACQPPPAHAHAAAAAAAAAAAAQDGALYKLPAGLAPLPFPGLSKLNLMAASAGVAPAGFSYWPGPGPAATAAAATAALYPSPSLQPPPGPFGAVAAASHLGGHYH
How it was run: (§1)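 Human transcription factors were made in yeast as GST fusions, captured on glutathione beads and barcoded with DNA. With a tag-only sample included, the pool was incubated with 200 nmole of a random double-stranded 16-mer DNA library in Tris/NaCl/DTT/glycerol buffer at room temperature for 30 min, then crosslinked with 0.1% formaldehyde after washing, ligated by proximity, amplified and sequenced. For binding signal, each hexamer's read frequency for a factor is divided by its frequency for the tag-only sample.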

ETV5 = ETV5 (Homo sapiens, UniProt P41161 1-510); details: protein: recombinant; tags: N-terminal GST; dsDNA, one strand shown
How it was run: as §1

HSF1 = HSF1 (Homo sapiens, UniProt Q00613 1-529); details: protein: recombinant; tags: N-terminal GST; chain copies: 3; dsDNA, one strand shown
How it was run: as §1

SPIC = biological target: T2, SPIC (Homo sapiens, UniProt Q8N5J4 1-248); details: protein: recombinant; tags: N-terminal GST; dsDNA, one strand shown
T2 sequence: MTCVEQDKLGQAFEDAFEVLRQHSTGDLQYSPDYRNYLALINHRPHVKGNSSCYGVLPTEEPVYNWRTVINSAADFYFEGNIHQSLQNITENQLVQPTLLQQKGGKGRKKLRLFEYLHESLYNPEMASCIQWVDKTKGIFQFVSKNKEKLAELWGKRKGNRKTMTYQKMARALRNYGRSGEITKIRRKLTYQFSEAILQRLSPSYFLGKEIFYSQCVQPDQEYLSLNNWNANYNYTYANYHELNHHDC
How it was run: as §1

ELF4 = ELF4 (Homo sapiens, UniProt Q99607 1-663); details: protein: recombinant; tags: N-terminal GST; dsDNA, one strand shown
How it was run: as §1

ELK4 = biological target: T3, ELK4 (Homo sapiens, UniProt P28324-2 1-405); details: protein: recombinant; tags: N-terminal GST; dsDNA, one strand shown
T3 sequence: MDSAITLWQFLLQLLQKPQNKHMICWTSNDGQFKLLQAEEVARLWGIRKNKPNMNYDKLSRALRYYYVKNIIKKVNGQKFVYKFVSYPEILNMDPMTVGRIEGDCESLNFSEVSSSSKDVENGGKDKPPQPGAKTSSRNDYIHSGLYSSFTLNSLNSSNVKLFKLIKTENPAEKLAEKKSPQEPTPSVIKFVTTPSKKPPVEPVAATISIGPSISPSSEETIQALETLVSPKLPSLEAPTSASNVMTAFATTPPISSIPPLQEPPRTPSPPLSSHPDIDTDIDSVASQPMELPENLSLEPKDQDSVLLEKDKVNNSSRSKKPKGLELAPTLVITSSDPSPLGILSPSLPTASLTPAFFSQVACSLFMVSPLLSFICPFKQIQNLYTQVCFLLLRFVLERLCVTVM
How it was run: as §1

ETV2 = biological target: T4, ETV2 (Homo sapiens, UniProt O00321 1-342); details: protein: recombinant; tags: N-terminal GST; dsDNA, one strand shown
T4 sequence: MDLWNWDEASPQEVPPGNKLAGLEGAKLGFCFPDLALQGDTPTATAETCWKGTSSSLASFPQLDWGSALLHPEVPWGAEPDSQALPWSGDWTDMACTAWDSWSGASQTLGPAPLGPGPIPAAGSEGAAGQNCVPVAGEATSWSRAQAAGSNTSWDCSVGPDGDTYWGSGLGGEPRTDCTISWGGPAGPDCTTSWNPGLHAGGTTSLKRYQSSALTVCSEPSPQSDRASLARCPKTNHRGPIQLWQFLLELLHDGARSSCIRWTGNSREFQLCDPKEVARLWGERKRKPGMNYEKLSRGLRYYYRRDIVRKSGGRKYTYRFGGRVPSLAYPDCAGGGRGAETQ
How it was run: as §1

ELF3 = biological target: T5, ELF3 (Homo sapiens, UniProt P78545 1-371); details: protein: recombinant; tags: N-terminal GST; dsDNA, one strand shown
T5 sequence: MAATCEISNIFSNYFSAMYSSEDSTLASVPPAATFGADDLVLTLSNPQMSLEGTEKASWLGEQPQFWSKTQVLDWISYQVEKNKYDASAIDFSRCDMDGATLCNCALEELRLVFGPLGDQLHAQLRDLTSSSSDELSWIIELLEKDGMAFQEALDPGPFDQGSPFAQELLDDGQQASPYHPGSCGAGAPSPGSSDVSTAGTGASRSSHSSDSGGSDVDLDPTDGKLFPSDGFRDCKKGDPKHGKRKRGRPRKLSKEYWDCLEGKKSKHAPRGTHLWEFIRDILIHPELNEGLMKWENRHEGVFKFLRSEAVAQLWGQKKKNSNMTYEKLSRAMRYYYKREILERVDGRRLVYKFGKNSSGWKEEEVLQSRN
How it was run: as §1

CRX = CRX (Homo sapiens, UniProt O43186 1-299); details: protein: recombinant; tags: N-terminal GST; dsDNA, one strand shown
How it was run: as §1

ETV1 = ETV1 (Homo sapiens, UniProt P50549 1-477); details: protein: recombinant; tags: N-terminal GST; dsDNA, one strand shown
How it was run: as §1

Chain of ETV1 (P50549 whole entry): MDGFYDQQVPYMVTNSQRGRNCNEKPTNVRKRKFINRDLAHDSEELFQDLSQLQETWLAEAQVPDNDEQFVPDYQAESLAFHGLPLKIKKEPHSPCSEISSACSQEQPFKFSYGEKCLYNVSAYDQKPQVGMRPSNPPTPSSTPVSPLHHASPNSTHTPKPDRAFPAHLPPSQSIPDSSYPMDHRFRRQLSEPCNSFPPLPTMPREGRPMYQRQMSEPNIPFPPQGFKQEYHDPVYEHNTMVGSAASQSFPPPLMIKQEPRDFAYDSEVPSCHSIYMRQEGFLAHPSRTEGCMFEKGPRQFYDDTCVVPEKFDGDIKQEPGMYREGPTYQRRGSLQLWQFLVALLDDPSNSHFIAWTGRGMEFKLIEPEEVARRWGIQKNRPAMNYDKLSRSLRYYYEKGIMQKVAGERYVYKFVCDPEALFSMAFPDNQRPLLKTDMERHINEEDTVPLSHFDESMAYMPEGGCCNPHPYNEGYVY
Chain of HSF1 (Q00613 whole entry): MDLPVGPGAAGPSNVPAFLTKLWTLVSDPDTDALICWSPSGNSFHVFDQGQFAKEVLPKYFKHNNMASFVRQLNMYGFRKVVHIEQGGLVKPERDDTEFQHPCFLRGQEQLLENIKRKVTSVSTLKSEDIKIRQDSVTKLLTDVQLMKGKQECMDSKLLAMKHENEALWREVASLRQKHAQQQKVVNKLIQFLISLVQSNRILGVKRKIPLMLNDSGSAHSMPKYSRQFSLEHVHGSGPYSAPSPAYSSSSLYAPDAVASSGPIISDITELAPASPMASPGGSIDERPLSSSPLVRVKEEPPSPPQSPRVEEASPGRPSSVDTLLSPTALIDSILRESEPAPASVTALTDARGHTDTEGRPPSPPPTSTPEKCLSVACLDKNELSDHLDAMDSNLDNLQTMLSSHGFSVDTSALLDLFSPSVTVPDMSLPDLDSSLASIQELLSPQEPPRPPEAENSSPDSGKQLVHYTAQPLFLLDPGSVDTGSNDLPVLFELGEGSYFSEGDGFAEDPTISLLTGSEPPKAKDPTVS
Chain of CRX (O43186 whole entry): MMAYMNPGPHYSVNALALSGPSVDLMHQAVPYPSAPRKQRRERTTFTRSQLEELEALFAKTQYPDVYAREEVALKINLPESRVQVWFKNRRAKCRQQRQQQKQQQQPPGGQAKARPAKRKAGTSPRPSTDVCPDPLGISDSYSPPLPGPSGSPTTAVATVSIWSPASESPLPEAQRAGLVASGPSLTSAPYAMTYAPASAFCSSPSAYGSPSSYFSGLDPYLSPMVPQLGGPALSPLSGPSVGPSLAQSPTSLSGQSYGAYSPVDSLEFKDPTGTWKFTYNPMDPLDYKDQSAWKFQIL
Chain of ETV5 (P41161 whole entry): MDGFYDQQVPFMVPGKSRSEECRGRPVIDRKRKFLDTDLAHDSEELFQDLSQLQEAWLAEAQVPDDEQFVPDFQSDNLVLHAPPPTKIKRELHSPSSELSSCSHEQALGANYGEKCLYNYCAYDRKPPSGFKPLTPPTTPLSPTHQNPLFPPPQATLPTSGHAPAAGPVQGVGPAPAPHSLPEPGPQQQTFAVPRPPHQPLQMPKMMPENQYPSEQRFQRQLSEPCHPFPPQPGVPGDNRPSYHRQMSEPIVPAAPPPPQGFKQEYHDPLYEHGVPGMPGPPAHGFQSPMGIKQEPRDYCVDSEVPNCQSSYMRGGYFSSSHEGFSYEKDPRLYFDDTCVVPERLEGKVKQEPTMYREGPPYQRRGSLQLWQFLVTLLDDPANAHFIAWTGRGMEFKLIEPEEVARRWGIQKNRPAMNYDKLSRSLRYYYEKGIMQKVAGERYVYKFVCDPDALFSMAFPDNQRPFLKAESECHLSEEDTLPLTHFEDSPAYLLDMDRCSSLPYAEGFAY
Chain of ELF4 (Q99607 whole entry): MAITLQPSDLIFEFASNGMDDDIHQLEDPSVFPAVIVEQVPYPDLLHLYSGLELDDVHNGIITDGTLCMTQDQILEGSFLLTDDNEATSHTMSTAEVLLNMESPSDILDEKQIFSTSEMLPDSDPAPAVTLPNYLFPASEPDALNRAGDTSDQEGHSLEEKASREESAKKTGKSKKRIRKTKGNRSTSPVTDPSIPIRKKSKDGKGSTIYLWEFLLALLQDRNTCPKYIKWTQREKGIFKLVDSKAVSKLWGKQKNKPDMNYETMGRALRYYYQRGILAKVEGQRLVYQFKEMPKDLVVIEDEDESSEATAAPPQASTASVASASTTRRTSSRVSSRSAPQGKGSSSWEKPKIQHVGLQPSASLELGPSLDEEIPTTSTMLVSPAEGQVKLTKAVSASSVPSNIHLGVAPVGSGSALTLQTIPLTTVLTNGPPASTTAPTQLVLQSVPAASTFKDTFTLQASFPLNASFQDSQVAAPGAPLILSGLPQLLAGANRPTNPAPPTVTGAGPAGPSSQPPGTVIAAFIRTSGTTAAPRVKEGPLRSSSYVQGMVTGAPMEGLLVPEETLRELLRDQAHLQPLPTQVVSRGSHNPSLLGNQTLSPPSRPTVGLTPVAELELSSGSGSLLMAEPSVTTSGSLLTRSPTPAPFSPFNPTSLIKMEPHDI

GACTCT
binding signal (FEV): 1.32 fold enrichment (6-mer frequency, TF over GST control) | binding signal (ETV5): 1.26 fold enrichment (6-mer frequency, TF over GST control) | binding signal (HSF1): 1.26 fold enrichment (6-mer frequency, TF over GST control) | binding signal (SPIC): 1.55 fold enrichment (6-mer frequency, TF over GST control) | binding signal (ELF4): 1.29 fold enrichment (6-mer frequency, TF over GST control) | binding signal (ELK4): 1.28 fold enrichment (6-mer frequency, TF over GST control) | binding signal (ETV2): 1.26 fold enrichment (6-mer frequency, TF over GST control) | binding signal (ELF3): 1.28 fold enrichment (6-mer frequency, TF over GST control) | binding signal (CRX): 1.13 fold enrichment (6-mer frequency, TF over GST control) | binding signal (ETV1): 1.32 fold enrichment (6-mer frequency, TF over GST control)
